Key:
Settings in all cases: concentration: 1 μM, replicates: in singlicate; n = 1
MAP4K3 = test system: MAP4K3
MAP4K4 = test system: MAP4K4
MAP4K5 = test system: MAP4K5
MAPKAPK2 = test system: MAPKAPK2
MAPKAPK5 = test system: MAPKAPK5
MARK1 = test system: MARK1
MARK2 = test system: MARK2
MARK3 = test system: MARK3
MARK4 = test system: MARK4
MAST1 = test system: MAST1
MEK1 = test system: T1, MEK1
T1 construct: gene MAP2K1

MEK2 = test system: T2, MEK2
T2 construct: gene MAP2K2

MEK3 = test system: T3, MEK3
T3 construct: gene MAP2K3

MEK4 = test system: T4, MEK4
T4 construct: gene MAP2K4

MEK5 = test system: T5, MEK5
T5 construct: gene MAP2K5

MEK6 = test system: T6, MEK6
T6 construct: gene MAP2K6

MELK = test system: MELK
MERTK = test system: MERTK
MET = test system: MET
MINK = test system: T7, MINK
T7 construct: gene MINK1
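Further: KINOMEscan kinase panel screen.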

| Compound | %Inh (MAP4K3) | %Inh (MAP4K4) | %Inh (MAP4K5) | %Inh (MAPKAPK2) | %Inh (MAPKAPK5) | %Inh (MARK1) | %Inh (MARK2) | %Inh (MARK3) | %Inh (MARK4) | %Inh (MAST1) | %Inh (MEK1) | %Inh (MEK2) | %Inh (MEK3) | %Inh (MEK4) | %Inh (MEK5) | %Inh (MEK6) | %Inh (MELK) | %Inh (MERTK) | %Inh (MET) | %Inh (MINK) |
| --- | --- | --- | --- | --- | --- | --- | --- | --- | --- | --- | --- | --- | --- | --- | --- | --- | --- | --- | --- | --- |
| O=C(Nc1cccc(-c2nn3ncccc3c2-c2ccnc(Nc3cccc(C(F)(F)F)c3)n2)c1)c1c(F)cccc1F [GSK299495] | 0% | 0% | 48% | 35% | 0% | 0% | 0% | 2% | 0% | 0% | 48% | 54% | 0% | 29% | 97.6% | 7% | 0% | 51% | 0% | 0% |
| CNc1ncnc2[nH]ncc12 [SKF-18355] | 0% | 0% | 0% | 0% | 0% | 23% | 14% | 35% | 59% | 70% | 13% | 40% | 31% | 18% | 55% | 10% | 0% | 0% | 0% | 18% |
| Cl.Nc1ncnc2occ(-c3ccc(NC(=O)Nc4cc(C(F)(F)F)ccc4F)cc3)c12 [SB-707548] | 77% | 92.9% | 99.7% | 15% | 0% | 0% | 32% | 26% | 0% | 0% | 15% | 57% | 0% | 23% | 91.4% | 10% | 33% | 98.3% | 17% | 62% |
| COc1cc(Nc2nccc(N3CCC(NC(=O)c4cccc(NC(C)=O)c4)C3)n2)cc(OC)c1OC (stereo not shown) [GSK1379754] | 2% | 23% | 10% | 0% | 0% | 0% | 0% | 0% | 15% | 0% | 0% | 0% | 7% | 17% | 93.5% | 0% | 19% | 30% | 21% | 27% |
| CC(C)Oc1ccc2c(-c3ccnc(Nc4ccc(N5CCN(C)CC5)cc4)n3)cnn2n1 [GW696155] | 52% | 1% | 0% | 0% | 0% | 50% | 72% | 77% | 59% | 8% | 25% | 43% | 43% | 50% | 82% | 53% | 71% | 10% | 0% | 65% |
